Common to all, as to assay: DAPPL (digital affinity profiling via proximity ligation, sequencing); 10 mM Tris-HCl pH 7.5, 50 mM NaCl, 1 mM DTT, 4% glycerol, room temperature, 30 min; GST-TFs on glutathione beads, 16-mer random dsDNA library, 0.1% formaldehyde crosslink after washing; high values mean tight binding
Holding throughout (conditions): protein: recombinant; tags: N-terminal GST; dsDNA, one strand shown

Assay [1] has as its target T1, ELK1 (Homo sapiens, UniProt P19419 1-428).
T1 sequence: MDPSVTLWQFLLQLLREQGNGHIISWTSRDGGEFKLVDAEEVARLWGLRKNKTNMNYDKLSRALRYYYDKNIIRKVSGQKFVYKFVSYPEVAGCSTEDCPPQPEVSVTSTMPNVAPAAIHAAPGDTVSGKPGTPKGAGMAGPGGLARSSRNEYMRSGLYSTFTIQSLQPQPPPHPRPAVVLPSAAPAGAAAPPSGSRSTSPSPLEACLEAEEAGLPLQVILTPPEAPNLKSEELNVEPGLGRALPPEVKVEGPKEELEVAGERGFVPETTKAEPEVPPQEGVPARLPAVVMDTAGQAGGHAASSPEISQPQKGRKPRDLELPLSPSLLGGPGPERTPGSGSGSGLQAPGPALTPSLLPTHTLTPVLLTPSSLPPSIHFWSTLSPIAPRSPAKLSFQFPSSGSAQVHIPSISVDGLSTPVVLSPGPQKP
In outline:
(§1)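 Binding signal is each hexamer's read frequency for a factor divided by its frequency in the tag-only sample. The factors were GST-fused human transcription factors from yeast, captured on glutathione beads, DNA-barcoded and pooled with that sample. Pools were incubated with 200 nmole of a random double-stranded 16-mer DNA library in Tris/NaCl/DTT/glycerol buffer at room temperature for 30 min, then washed, crosslinked with 0.1% formaldehyde, proximity-ligated with BsaI/T4 ligase (1 h, 37 °C), PCR-amplified and sequenced on an Illumina NextSeq500.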

Assay [2] deals with T2, GABPA (Homo sapiens, UniProt Q06546 1-454).
T2 sequence: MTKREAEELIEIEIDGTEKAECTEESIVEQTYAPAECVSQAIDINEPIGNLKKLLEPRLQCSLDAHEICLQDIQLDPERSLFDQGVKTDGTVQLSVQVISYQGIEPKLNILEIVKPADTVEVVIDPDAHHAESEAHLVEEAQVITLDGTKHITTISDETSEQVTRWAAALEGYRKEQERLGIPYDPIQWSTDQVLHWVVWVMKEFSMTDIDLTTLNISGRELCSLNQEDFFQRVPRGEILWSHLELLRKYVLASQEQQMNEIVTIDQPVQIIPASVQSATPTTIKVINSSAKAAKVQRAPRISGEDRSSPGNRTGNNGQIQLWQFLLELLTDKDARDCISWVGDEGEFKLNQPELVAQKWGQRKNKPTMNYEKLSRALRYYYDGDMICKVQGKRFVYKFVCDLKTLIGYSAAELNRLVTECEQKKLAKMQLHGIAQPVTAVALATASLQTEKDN
In outline: as §1

The target of assay [3] is T3, ERG (Homo sapiens, UniProt P11308 1-479).
T3 sequence: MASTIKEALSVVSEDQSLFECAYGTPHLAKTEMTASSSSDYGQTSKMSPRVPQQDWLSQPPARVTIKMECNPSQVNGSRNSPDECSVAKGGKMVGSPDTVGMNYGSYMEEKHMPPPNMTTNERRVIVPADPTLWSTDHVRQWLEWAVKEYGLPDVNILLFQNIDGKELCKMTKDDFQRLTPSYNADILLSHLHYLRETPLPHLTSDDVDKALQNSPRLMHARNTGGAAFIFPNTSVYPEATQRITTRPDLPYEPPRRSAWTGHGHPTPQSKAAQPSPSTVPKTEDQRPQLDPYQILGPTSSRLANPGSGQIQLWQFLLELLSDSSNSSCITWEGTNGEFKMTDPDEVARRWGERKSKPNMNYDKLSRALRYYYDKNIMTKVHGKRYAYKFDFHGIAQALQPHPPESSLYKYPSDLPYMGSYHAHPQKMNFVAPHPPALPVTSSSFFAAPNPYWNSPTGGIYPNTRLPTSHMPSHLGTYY
Summed up: as §1

The target in assay [4] is ELF1 (Homo sapiens, UniProt P32519 1-619). Summed up:
as §1

The target in assay [5] is T4, EHF (Homo sapiens, UniProt Q9NZC4 1-300).
T4 sequence: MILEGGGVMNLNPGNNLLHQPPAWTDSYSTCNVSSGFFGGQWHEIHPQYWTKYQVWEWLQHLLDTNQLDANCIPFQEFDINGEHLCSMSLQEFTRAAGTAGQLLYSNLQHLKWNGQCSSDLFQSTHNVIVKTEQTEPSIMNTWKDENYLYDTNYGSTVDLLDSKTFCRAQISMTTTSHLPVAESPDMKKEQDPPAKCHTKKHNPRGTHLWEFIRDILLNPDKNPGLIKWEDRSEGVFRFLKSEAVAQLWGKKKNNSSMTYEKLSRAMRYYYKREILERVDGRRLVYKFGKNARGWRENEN
In outline:
as §1

Assay [6] has as its target SPI1 (Homo sapiens, UniProt P17947 1-270). Summed up:
as §1

For assay [7], the target named is SPIB (Homo sapiens, UniProt Q01892 1-262). In outline: as §1
Assay [8] deals with T5, FEV (Homo sapiens, UniProt Q99581 1-238).
T5 sequence: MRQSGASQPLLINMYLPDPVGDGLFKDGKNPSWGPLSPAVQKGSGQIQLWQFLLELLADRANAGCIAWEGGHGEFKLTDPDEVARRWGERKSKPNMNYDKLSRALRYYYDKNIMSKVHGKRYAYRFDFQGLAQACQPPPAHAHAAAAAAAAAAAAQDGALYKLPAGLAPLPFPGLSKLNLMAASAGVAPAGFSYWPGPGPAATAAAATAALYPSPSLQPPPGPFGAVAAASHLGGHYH
Summed up: as §1

Assay [9] addresses ETV5 (Homo sapiens, UniProt P41161 1-510). In outline: as §1
In assay [10] the target is ELF4 (Homo sapiens, UniProt Q99607 1-663). In outline: as §1
Sequence of ELF4 (Q99607 whole entry): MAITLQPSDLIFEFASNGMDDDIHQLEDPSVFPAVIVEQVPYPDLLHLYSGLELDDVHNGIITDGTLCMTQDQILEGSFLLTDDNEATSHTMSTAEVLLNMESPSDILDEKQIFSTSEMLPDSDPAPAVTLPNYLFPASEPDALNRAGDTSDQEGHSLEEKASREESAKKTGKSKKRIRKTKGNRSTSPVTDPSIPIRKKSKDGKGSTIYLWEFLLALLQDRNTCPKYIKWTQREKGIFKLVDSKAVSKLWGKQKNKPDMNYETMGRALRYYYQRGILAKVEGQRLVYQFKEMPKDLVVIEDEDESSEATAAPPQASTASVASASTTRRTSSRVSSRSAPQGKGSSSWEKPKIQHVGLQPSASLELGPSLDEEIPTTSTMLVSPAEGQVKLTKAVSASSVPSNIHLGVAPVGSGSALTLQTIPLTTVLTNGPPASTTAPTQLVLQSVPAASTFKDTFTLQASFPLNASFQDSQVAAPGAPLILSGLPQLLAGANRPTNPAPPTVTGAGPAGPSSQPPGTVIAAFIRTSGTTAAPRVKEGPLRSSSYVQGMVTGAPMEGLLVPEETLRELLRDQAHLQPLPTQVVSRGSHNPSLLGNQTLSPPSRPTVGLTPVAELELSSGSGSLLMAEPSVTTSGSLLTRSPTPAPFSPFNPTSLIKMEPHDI

Sequence of ELF1 (P32519 whole entry): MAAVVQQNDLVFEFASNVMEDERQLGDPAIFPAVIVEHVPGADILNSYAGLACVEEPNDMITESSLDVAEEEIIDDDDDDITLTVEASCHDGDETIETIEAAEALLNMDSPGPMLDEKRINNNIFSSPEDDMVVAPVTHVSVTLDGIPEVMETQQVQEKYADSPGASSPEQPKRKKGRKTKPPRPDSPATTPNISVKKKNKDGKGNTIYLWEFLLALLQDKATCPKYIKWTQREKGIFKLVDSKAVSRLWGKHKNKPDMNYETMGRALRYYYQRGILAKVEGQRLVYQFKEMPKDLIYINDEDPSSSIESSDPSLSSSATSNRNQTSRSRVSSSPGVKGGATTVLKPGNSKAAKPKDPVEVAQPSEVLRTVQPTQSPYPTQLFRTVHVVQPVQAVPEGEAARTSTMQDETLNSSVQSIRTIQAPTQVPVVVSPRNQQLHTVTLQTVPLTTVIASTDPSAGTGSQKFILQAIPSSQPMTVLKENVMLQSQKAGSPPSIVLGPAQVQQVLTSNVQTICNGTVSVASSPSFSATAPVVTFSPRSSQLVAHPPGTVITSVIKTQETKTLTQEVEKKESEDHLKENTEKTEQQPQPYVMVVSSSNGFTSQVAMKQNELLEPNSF
Sequence of ETV5 (P41161 whole entry): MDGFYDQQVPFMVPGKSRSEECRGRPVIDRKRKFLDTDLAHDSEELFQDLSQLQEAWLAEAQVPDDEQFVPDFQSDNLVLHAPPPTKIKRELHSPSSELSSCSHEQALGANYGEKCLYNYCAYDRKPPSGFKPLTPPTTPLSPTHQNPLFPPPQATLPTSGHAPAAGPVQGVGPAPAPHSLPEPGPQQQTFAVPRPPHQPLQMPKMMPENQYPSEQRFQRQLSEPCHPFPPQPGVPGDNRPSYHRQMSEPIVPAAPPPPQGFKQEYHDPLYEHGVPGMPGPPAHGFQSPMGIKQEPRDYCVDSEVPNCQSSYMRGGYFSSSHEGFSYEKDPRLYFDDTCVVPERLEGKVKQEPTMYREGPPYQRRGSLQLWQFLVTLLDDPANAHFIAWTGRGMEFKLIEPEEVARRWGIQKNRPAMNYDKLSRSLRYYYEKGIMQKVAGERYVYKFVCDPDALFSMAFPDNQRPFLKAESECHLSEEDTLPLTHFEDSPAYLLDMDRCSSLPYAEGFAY
Sequence of SPIB (Q01892 whole entry): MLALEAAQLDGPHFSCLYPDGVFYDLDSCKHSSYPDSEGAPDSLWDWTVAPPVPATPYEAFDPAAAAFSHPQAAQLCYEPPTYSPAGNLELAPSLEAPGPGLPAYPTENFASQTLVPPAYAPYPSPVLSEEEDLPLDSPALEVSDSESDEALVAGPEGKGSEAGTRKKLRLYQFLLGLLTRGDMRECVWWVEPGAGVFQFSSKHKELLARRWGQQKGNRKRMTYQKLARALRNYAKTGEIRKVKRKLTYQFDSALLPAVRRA

As to CCCAAA, the binding signal in assay [1] is 1.15 fold enrichment (6-mer frequency, TF over GST control); in assay [2], 1.17 fold enrichment (6-mer frequency, TF over GST control); in assay [3] it was 1.13 fold enrichment (6-mer frequency, TF over GST control); in assay [4] it was 1.18 fold enrichment (6-mer frequency, TF over GST control); in [5], 1.12 fold enrichment (6-mer frequency, TF over GST control); in assay [6], 1.15 fold enrichment (6-mer frequency, TF over GST control). Also, the binding signal in [7] is 1.14 fold enrichment (6-mer frequency, TF over GST control); in [8] it was 1.08 fold enrichment (6-mer frequency, TF over GST control); in assay [9] it was 1.07 fold enrichment (6-mer frequency, TF over GST control); in [10], 1.17 fold enrichment (6-mer frequency, TF over GST control).

The values above are taken from paper PMC7862700, “An all-to-all approach to the identification of sequence-specific readers for epigenetic DNA modifications on cytosine”.
